In PubChem BioAssay AID1486 (The Scripps Research Institute Molecular Screening Center, 2009):
In all, about 220,000 compounds went through this assay and about 2,400 (1.1%) were called active. The full list was thinned out, with actives kept by preference. Values without a mark were called inactive.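 The calls were made as follows: active = inhibition above a per-campaign cutoff, the mean inhibition of all tested compounds plus 3 SD (cut at about 27% in these data); inactive = the rest.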

Assay: parental Ba/F3 cell viability inhibition, counter-screen for JAK2V617F inhibitor project, murine pro-B, CellTiter-Glo luminescence (AID 1486);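 also: 0% = DMSO wells and 100% = JAK Inhibitor I control wells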
Conditions: CellTiter-Glo ATP luminescence, at 5.6 µM, hits give high values

Compound | inhibition
CC(=O)c1sc(NC(=O)c2cccc3ccccc23)nc1C | 4.12%
Cc1cc2c(cc1C)[n+](C)cn2CC(O)COCC1CC=CCC1 (configuration not stated) | 77.5% (active)
O=C1/C(=C\c2ccsc2)NC(=S)N1c1ccccc1 | 1.31%
COc1ccccc1-c1nc(C#N)c(N2CCC(C(N)=O)CC2)o1 | 1.59%
Cc1ccnc(NC(=O)c2ccc(NC(=O)c3ccco3)cc2)c1 | -0.11%
Cc1cc(O)ccc1NC1=CC(=O)CC(C)(C)C1 | 6.24%
Cc1cc(NC(=O)CSc2nc3cc(Cl)ccc3c(=O)n2Cc2ccco2)no1 | 8.02%
CCCc1nnc(SCC(=O)N2C(C)CCCC2C)n1CC (configuration not stated) | 2.43%
O=C(CSc1nc2cc3c(cc2c(=O)n1CCC1=CCCCC1)OCO3)NCc1ccco1 | 33.2% (active)
CC(C)Nc1nnc(SCC(=O)/C=C2\N(C)c3ccccc3C2(C)C)s1 | 0.74%
Cc1cccc(NC(=O)COc2ccccc2C)n1 | 83.3% (active)
CC(NC(=O)c1cccc2ccccc12)c1ccc2c(c1)CCCC2 (configuration not stated) | 46.5% (active)
CC(=O)Nc1cccc(OCC(=O)/C=C2\N(C)c3ccccc3C2(C)C)c1 | 44.2% (active)
CCN1CCN(C(c2cccnc2)c2cc(Cl)c3cccnc3c2O)CC1 (configuration not stated) | 4.4%
Cc1ccc(-c2cc(=O)c3ccc(F)cc3[nH]2)cc1 | 0.37%
COCc1cc(=O)oc2cc(NS(=O)(=O)c3ccc(C)cc3)ccc12 | -1.36%
NS(=O)(=O)c1ccc(NC(=S)NC(=O)c2cccc(Br)c2)cc1 | 7.4%
CN1/C(=C\C=C2\N=C(c3ccc(F)cc3)OC2=O)C(C)(C)c2ccccc21 | 30.4% (active)
CS(=O)(=O)Nc1cccc(-c2cn3ccccc3n2)c1 | 7.16%
Cc1cc2cc(CNC(=O)c3cccs3)ccc2[nH]1 | 39% (active)
Cc1nnc(N/N=C/c2ccccn2)[nH]c1=O | 1.19%
CCn1c(SCC(=O)Nc2sc(C)c(C)c2C#N)nnc1C1CC1 | -1.4%
COc1ccc(NC(=O)C(CC(C)C)NS(=O)(=O)c2ccc3c(c2)CCN3C(C)=O)cc1OC (configuration not stated) | 1.81%

Compound | inhibition
C[C@@H]1C[C@@H]2O[C@H]2/C=C\C=C\C(=O)Cc2c(Cl)c(O)cc(O)c2C(=O)O1 | 104% (active)
CC1CCN(Cc2nc(-c3ccc(Cl)cc3)no2)CC1 | 36% (active)
O=C(CCCn1c(SCC(=O)c2ccc(F)cc2)nc2ccccc2c1=O)NCc1ccco1 | 4.54%
Cc1cc(NC(=O)CN2C(=O)NC(C)(CCc3ccccc3)C2=O)no1 (configuration not stated) | -0.49%
CC1=C(C)CC(C(=O)NNC(=O)c2csc3c2CCC(C(C)(C)C)C3)C(C(=O)O)C1 (configuration not stated) | 4.65%
CC(C)(C)SCCNC(=O)c1cccc([N+](=O)[O-])c1 | 5.58%
Cc1nn(-c2ccc([N+](=O)[O-])cc2)c(N)c1-c1ccccc1 | -2.11%
Cc1ccc(N/N=C2\COC(C)(C)CC2=O)cc1 | -2.17%
Cc1ccc(NC(=O)c2oc3ccccc3c2C)c([N+](=O)[O-])c1 | 2.45%
O=C1NC(c2ccc(-c3ccccc3[N+](=O)[O-])o2)C(C(=O)c2ccc(Cl)cc2)C(O)(C(F)(F)F)N1 (configuration not stated) | 6.99%
O=C(Nc1ccc2c(c1)OCCO2)c1cnccn1 | 4.31%
COc1ccc(Nc2nc(-c3ccccc3)cs2)cc1 | 4.08%
Cc1nc2ccccc2nc(=O)c1NNc1ccc([N+](=O)[O-])cc1 | 4.24%
CCOC(=O)C1=C(c2ccc(OC)cc2)C(=O)c2ccccc2C1=O | 29.1% (active)
CSc1ccc(C#N)cc1NC(=O)c1ccc(Cl)cc1 | 1.1%
CCc1ccc(-n2c(SCc3cc(=O)n4cc(Br)ccc4n3)nc3[nH]ncc3c2=O)cc1 | 3.56%
COc1ccc(C2=NOC(C(=O)NCc3ccco3)C2)cc1OC (configuration not stated) | 64.1% (active)
CCOc1ccc(N2C(=O)CC(N(O)c3ccccc3)C2=O)cc1 (configuration not stated) | -1.11%
Cc1ccc(C2CC(=O)NC(SCC(=O)OCc3ccccc3)=C2C#N)o1 (configuration not stated) | 2.62%
CSC(=S)N/N=C/c1c[nH]c2ccccc12 | 3.36%
COc1cc(OC)cc(C(=O)NCC(=O)OCc2csc(-c3ccccc3)n2)c1 | 10.9%
CCCCCCCCn1c2c(c(=N)c3c1CCC3)CCCC2 | 88.4% (active)
CCN1CCN(CCNC(=O)c2ccc(/C=C3/Sc4ccccc4N(Cc4cccc(C)c4)C3=O)cc2)CC1 | 13.1%

Compound | inhibition
CCOc1cccc(-c2nnc3sc(COc4ccc(OC)cc4)nn23)c1 | 3.78%
Cc1ccc(NC(=O)Nc2ccccc2)c(Br)c1 | 5.76%
CCOC(=O)N1CCN(C(c2cccnc2)c2ccc3cccnc3c2O)CC1 (configuration not stated) | 35.8% (active)
Oc1ccc(N=Nc2nccs2)c(O)c1 | 0.92%
Oc1c(C(c2ccccn2)N2CCOCC2)ccc2cccnc12 (configuration not stated) | 2.22%
CCCCN(C(=O)c1ccc(OC(F)(F)F)cc1)c1c(N)n(CCC)c(=O)[nH]c1=O | 3.34%
c1ccc(-n2ncc3c(N4CCCC4)ncnc32)cc1 | 2.78%
CC(O)C(NS(=O)(=O)c1ccc(Cl)cc1)C(=O)OCc1cc([N+](=O)[O-])cc2c1OCOC2 (configuration not stated) | 4.65%
CN(C)C(=O)c1cccn(Cc2cccc(C(F)(F)F)c2)c1=O | 1.53%
COc1ccc(NS(=O)(=O)c2ccc(NC(=O)c3ccc(N(C)S(C)(=O)=O)cc3)cc2)cc1 | 5.44%
O=C(CNCc1cccs1)Nc1cc(S(=O)(=O)N2CCCC2)ccc1Cl | -6.85%
Cc1cc(C)c2nc(SCC(=O)N(C)C3CCS(=O)(=O)C3)cc(C)c2c1 (configuration not stated) | 2.01%
Cc1cc(N2CCOCC2)nc2ccc(NC(=S)N3CCN(Cc4ccccc4)CC3)cc12 | 5.21%
C=CCNC(=S)N1CCc2[nH]c3ccccc3c2C1 | 0.22%
COc1ccc(N2C(=O)CNC2=S)cc1 | 2.23%
O=C1CCCN1CCCNc1ncnc2c1[nH]c1ccccc12 | 2.08%
Cc1cc(C)c(C(N)=O)c(Cl)n1 | 1.66%
O=c1cc(O)c(-c2cccc(C(F)(F)F)c2)c(Cl)[nH]1 | 13.5%
O=C(Cn1cnc2ccccc21)N/N=C/c1ccco1 | 1.87%
CCN(CC)c1ccc(/C=N/NC(=O)c2cnccn2)c(O)c1 | 34.4% (active)
CCCCN(C)c1ccc([N+](=O)[O-])cc1 | 8.6%
Cc1cc([N+](=O)[O-])ccc1NC(=O)c1ccc(NC(=O)C(C)C)cc1 | 6.88%
CCOC(=O)CSC1=C(C#N)C(c2sccc2C)CC(=O)N1 (configuration not stated) | 81.7% (active)

Compound | inhibition
CCN(CC)c1ccc(/C=N/Nc2nc(C)cc(C)n2)c(O)c1 | 3.74%
Cc1ccc(C)c2[nH]c(=O)c(CCNC(=O)c3cccs3)cc12 | 6.4%
Cc1ccc(N=C2NC(=O)c3cccc([N+](=O)[O-])c32)cc1 | 2.95%
COC(=O)COc1ccc(S(=O)(=O)Nc2ccc(NC(C)=O)cc2)cc1 | 3.84%
N#CC1=C(N)Oc2[nH]c(=S)[nH]c(=O)c2C12C(=O)Nc1ccccc12 (configuration not stated) | 1.28%
CC1=NOC(=O)/C1=C\c1ccccc1 | -2.02%
CC(=O)Nc1ccc(/C=N/Nc2ccc(C(=O)c3c(C)cc4ccccn34)cc2[N+](=O)[O-])cc1 | -11.2%
Cc1ccc(C(=O)N/N=C\c2cc(Br)c(Br)o2)cn1 | 1.1%
CC(NC(=S)Nc1ccccc1)C(c1cccs1)N1CCOCC1 (configuration not stated) | -4.02%
COc1ccccc1N1CC(C(=O)Nc2ccc(S(=O)(=O)N3CCOCC3)cc2)CC1=O (configuration not stated) | 2.78%
O=C(O)c1cccc(NC(=S)N/N=C/c2c[nH]c3ccccc23)c1 | 7.89%
COc1ccccc1-c1c(C#N)c(N)nc2c1CCC2 | 0.32%
COc1ccc2c(c1OC)C(=O)OC2Nc1nc(-c2ccccc2)cs1 (configuration not stated) | 40.2% (active)
C=CC[n+]1c(-c2ccc(C)cc2)csc1NNC(=O)Nc1ccccc1 | 57.4% (active)
Cc1nc(-c2ccccc2)cn2c1nc1ccccc12 | 6.83%
CCN1/C(=C\c2ccc3ccccc3[n+]2CC)Sc2cc(C)ccc21 | 88.7% (active)
COC(=O)Nc1nc2ccc(Sc3ccccc3)cc2[nH]1 | 76% (active)
COc1ccccc1/C=N\Nc1cc(C)nc(-n2nc(C)cc2C)n1 | 7.87%
CCCCCc1ccc(-c2ccc(C(=O)O)cc2)nc1 | 6.06%
CNC(=O)c1csc(Cc2c(Cl)sc3ccc(Cl)cc23)n1 | -0.25%
Cc1ccc(NC(=O)OCc2cncs2)cc1 | 8.02%
Cc1cccc(NC(=O)c2sc(-c3ccccc3)nc2-c2ccc([N+](=O)[O-])cc2)c1 | 2.68%
COC(=O)C1=C(N)Oc2c(oc(CO)cc2=O)C1c1c(F)cccc1Cl (configuration not stated) | 1.36%
